Screens: PubChem, National Center for Advancing Translational Sciences (NCATS)
TGFb SMAD3 inh – blocks TGF-b signaling | HepG2 CAGA-GFP TGF-b/SMAD3 reporter, GFP fluorescence, 18 h; TGF-beta stimulated, 500 pg/mL final | Potency, µM (doses to about 46.1 µM), inactives show at the highest dose activity, negative = inhibition, most hits filed as inhibitors | 1.2% of 410,000 active; also: potency is read from the fitted curve at half-maximal effect; % is scaled to controls: 0 for no effect and ±100 for the full control effect; nearly all actives have a fitted effect of over 65% in size
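First, reporter cells (HEPG2 CAGA-GFP) rested 2 h at 37 degrees C. Next, compounds were pinned in and TGF-beta added to 500 pg/mL final. After 18 h, GFP was imaged per cell and summed per well.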
S-ASM inh – inhibitors of human secretory acid sphingomyelinase | P17405 | placental ASM, HMU-PC fluorogenic substrate, 60 min | Potency, µM (highest dose often 57.5 µM), for the others: at the highest dose activity change, negative = inhibition, most hits filed as inhibitors | 0.006% of 340,000 active | AID 504937; also: potency is read from the fitted curve at half-maximal effect
Target sequence (P17405 47-631 limits assumed): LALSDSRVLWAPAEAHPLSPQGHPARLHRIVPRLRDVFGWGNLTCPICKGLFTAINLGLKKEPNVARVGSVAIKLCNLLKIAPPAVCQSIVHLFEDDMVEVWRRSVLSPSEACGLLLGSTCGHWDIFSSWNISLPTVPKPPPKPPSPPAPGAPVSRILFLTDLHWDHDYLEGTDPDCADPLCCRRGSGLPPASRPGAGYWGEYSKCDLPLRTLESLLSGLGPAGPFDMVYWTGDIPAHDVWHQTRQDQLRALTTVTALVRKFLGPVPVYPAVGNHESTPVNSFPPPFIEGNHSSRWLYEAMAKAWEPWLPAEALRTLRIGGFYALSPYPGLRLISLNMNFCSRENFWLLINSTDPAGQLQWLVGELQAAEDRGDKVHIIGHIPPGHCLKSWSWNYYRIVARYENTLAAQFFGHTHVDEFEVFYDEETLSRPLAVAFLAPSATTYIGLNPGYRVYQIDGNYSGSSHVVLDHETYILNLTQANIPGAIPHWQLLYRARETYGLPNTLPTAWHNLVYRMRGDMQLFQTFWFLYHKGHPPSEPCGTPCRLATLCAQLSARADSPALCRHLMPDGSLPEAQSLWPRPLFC
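Human placenta-derived ASM enzyme was preincubated with compound for 10 minutes at room temperature, then given fluorogenic substrate HMU-PC0 (9 uM final) for 60 minutes at 37 °C; a pH 10 stop preceded fluorescence reading at Ex 386/Em 447 nm.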
TDP1 cell CPT – growth inhibition of DT40 Tdp1-/-;hTDP1 cells with camptothecin (screen for TDP1 inhibitors); chicken DT40 Tdp1-/-;hTDP1 cells + 20 nM CPT, ATP luminescence, 48 h; Potency, µM (highest dose often 46.2 µM), without a hit: at the highest dose activity change, negative = growth inhibition, most hits filed as inhibitors; 12% of 420,000 active; AID 686979; also: potency is read from the fitted curve at half-maximal effect; % is scaled to controls: 0 for no effect and ±100 for the full control effect; nearly all actives have a fitted effect of over 55% in size
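Chicken DT40 Tdp1-/- cells complemented with human TDP1, 400 cells/well, exposed to compounds plus 20 nM camptothecin for at least 48 h at 37 C; viability read as ATP content by CellTiter-Glo luminescence.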
HepG2 tox – HepG2 cytotoxicity, counter-screen for TGF-b inhibitors; Potency, µM (doses to about 46.1 µM), inactives show at the top dose activity change, negative = cytotoxicity, usual class: cytotoxic; HepG2 CAGA-GFP viability, ATP luminescence, 18 h; 0.76% of 410,000 active; AID 588856; also: potency is read from the fitted curve at half-maximal effect
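CellTiter-Glo luminescence gave cytotoxicity after 18 hours at 37 degrees C. The cells were HepG2 CAGA-GFP in 1% FBS DMEM, stimulated with 500 pg/mL TGF-beta after compound addition. %Activity was normalised to no-cell wells (complete cell-killing) and DMSO (no toxicity), and curves were fitted and classified.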
TDP1 cell noCPT – qHTS for Inhibitors of human tyrosyl-DNA phosphodiesterase 1 (TDP1): qHTS in cells in absence of CPT. Potency, µM (highest dose often 46.2 µM), inactives show at the top dose activity change, negative = growth inhibition, usual class: inhibitors. DT40 Tdp1-/- hTDP1 cells, no CPT, ATP luminescence, 48 h. 15% of 420,000 active; also: potency is read from the fitted curve at half-maximal effect; % is scaled to controls: 0 for no effect and ±100 for the full control effect; nearly all actives have a fitted effect of over 55% in size
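Camptothecin absent (DMSO only). Human TDP1-complemented DT40 knockout cells, 400 cells/well, 37 °C for minimum 48 hr; ATP measured via CellTiter-Glo, 30 min dark incubation, luminescence.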
IL-1B inflam inh – blocks inflammasome-driven IL-1 beta release. THP-1 LPS/ATP IL-1B secretion, AlphaLISA, 16 h; hits give low values. AID 743279. 4.7% of 360,000 active. activity change, % at 57.5 µM; in the data active = activity change below about -50%; inconclusive = mostly about -30% to -49%; also: % is scaled to controls: 0 for no effect and ±100 for the full control effect
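Secreted IL-1B measured by AlphaLISA bead assay after 16 h compound exposure of THP-1 cells; compounds (final up to 57.5 uM) added 1 h before LPS (250 ng/mL) and ATP (1.25 mM) stimulation; lower signal means less secretion.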
Starred values were filed as active, the others as inactive; ? = inconclusive; . = not tested or not shown; [ ] = remark or other dose. An excerpt weighted towards active compounds, which were near 19% of everything screened. Unless noted, calls follow the shape of the dose curve; as a rule, active = well fitted curve in the direction sought with a large enough effect; inconclusive = small, poorly fitted or top-dose-only effect, or another doubt; inactive = no such curve, though single readings can be large; an effect the other way counts as inactive or inconclusive.

SMILES | TGFb SMAD3 inh | S-ASM inh | TDP1 cell CPT | HepG2 tox | TDP1 cell noCPT | IL-1B inflam inh
Cc1ccc(NS(=O)(=O)c2ccc3c(c2)CCN3C(=O)C2CC2)c(C)c1 | 16% | . | ? | 3% | 21µM* | .
Cc1cc(F)ccc1NC(=O)c1cc(S(=O)(=O)N2CCc3ccccc32)cn1C | ? | 0% | ? | -25% | 26µM* | -9
COc1cc(CNCc2ccccn2)ccc1OCc1ccc(Cl)c(Cl)c1 | -10% | -3% | ? | -28% | ? | -93*
O=C(CCl)c1cc2c3c(c1)CC(=O)N3CCC2 | -33% | 2% | 1.2µM* | -49% | 0.33µM* | -71*
Cc1cc(N2CCN(C)CC2)nc2ccc(NC(=O)CCC(=O)NCCC(C)C)cc12 | 5% | 353% | -3% | 0% | -26% | 1
Cc1nc(-c2ccc(NS(=O)(=O)c3ccccc3)cc2)cs1 | -7% | -1% | -9% | -1% | -23% | ?
Cc1ccc(CC(=O)Nc2nc3ccccc3[nH]2)cc1C | -2% | -1% | 3.5µM* | 7% | 1.8µM* | 7
COc1cc(OC)cc(C2=Cc3ccccc3C(CC(C)=O)N2c2ccc(C#CC3(O)CCCCC3)cc2)c1 (stereo unspecified) | . | . | ? | . | ? | -24
Cc1csc(=O)n1CC(=O)OCC(=O)Nc1ccccc1C(C)C | -4% | -2% | -19% | 5% | 7% | 8
Cc1ccc2c(c1)-c1nc(-c3ccc(Cl)cc3)cc(-c3coc4ccccc4c3=O)c1CO2 | -2% | . | -17% | -5% | -5% | .
CC(C)CNc1ncnc2c1sc1nc(N3CCOCC3)c3c(c12)CC(C)(C)OC3 | -13% | 0% | ? | 15% | 10µM* | -29
Cc1c(Nc2nc(-c3ccc(Cl)cc3)cs2)c(=O)n(-c2ccccc2)n1C | 0% | -1% | ? | -17% | 10µM* | ?
CCO[C@H]1OC(C(=O)NCc2ccccc2)=C[C@@H](C(C)(C)C)[C@@H]1CCCO | -15% | 3% | -25% | 9% | -23% | 12
CC1CCN(c2ccc(NC(=O)C3CCCN3S(=O)(=O)c3ccc(F)cc3)cc2)CC1 (stereo unspecified) | -29% | 5% | 18µM* | -13% | 4.1µM* | ?
N#Cc1ccc(-c2ccc(F)cc2)nc1SCC(=O)Nc1sc2c(c1C#N)CCC2 | 19% | 7% | -28% | -8% | -20% | 56
O=[N+]([O-])c1ccc(O)c(Nc2ncnc3ccccc23)c1 | 1% | 1% | -8% | 22% | 1% | 29
COc1cccc(CNC(=O)C2CCC(CNc3nc(=S)[nH]c4ccccc34)CC2)c1 (stereo unspecified) | -4% | 4% | ? | -2% | ? | -17
COc1ccc(C(C#N)=C2C=C(Cl)C(=NO)C=C2Cl)cc1 | ? | . | 3.3µM* | -54% | 2.6µM* | -6
Nc1ccccc1NC1CCCCC1 | -14% | -1% | -20% | -13% | ? | -9
CCCCNC(=S)Nc1ccc2nc(N3CCN(CC)CC3)cc(C)c2c1 | -15% | 133% | 23µM* | -23% | 23µM* | ?
CC(Oc1ccccc1)C(=O)Nc1cccc(-c2cn3cccnc3n2)c1 (stereo unspecified) | 13% | . | ? | -31% | ? | .
O=C(c1cc(C2CC2)on1)N1CCCC(N2CCN(c3cccc(C(F)(F)F)c3)CC2)C1 (stereo unspecified) | ? | 1% | ? | -20% | ? | -58*
COc1ccc(C2NC(=S)N(c3ccccc3)C(C)=C2C(=O)Nc2ccccc2)cc1 (stereo unspecified) | 7% | -4% | -14% | -10% | -15% | -5
COc1ccccc1N1CC(C(=O)OCC(=O)Nc2c(C)cccc2C)CC1=O (stereo unspecified) | 1% | -5% | -1% | 4% | -9% | 6
CCOc1ccc(Br)cc1S(=O)(=O)Nc1ccc(C(=O)OCC(=O)N(C)c2ccccc2)cc1 | 2% | -4% | 9% | 3% | 3% | 17
SMILES | TGFb SMAD3 inh | S-ASM inh | TDP1 cell CPT | HepG2 tox | TDP1 cell noCPT | IL-1B inflam inh
O=C(COc1ccccc1Cl)Nc1ccc(S(=O)(=O)Nc2ccccn2)cc1 | -35% | -21% | ? | -17% | ? | ?
O=C(c1cc(-c2ccccc2Cl)nc2ccccc12)N1CCN(c2ccccc2O)CC1 | -5% | -4% | 18µM* | 1% | ? | -70*
CCN(CC)C(=O)c1cccc(-c2csc(C(O)c3ccc(F)cc3)n2)c1 (stereo unspecified) | -18% | . | 15µM* | -20% | ? | 11
COc1ccc(C2CC(c3ccccc3)Oc3cc(C)c(Cl)c(C)c32)cc1 (stereo unspecified) | -19% | . | . | -24% | . | .
O=C(NCCn1cc(SCc2ccccc2F)c2ccccc21)c1c(F)cccc1F | ? | -4% | ? | -32% | 23µM* | ?
CC(Sc1nc(N)cc(=O)[nH]1)C(=O)Nc1sc2c(c1C#N)CCCC2 (stereo unspecified) | ? | -4% | 2.3µM* | -14% | 2.3µM* | 44
CCOc1ccc(C(C)=O)cc1COc1ccc(-c2nnco2)cc1 | 0% | -3% | -9% | -6% | -9% | -21
COc1cccc(C(O)C2OC(=O)c3ccccc32)c1OC (stereo unspecified) | 1% | 2% | 4% | -3% | 9.2µM* | -2
CC(CN1CCc2nnc(CNC(=O)c3cccc(F)c3)n2CC1)c1ccccc1 (stereo unspecified) | . | . | -3%[9.04 µM] | . | ? | .
O=C(Nc1ccccc1)NC(Cc1ccc(O)cc1)C(=O)O (stereo unspecified) | -4% | 0% | -5% | -3% | -8% | -21
CCC1CCCCN1c1nc2c(C=O)c(C)nn2c2ccccc12 (stereo unspecified) | -27% | 73% | 21µM* | -15% | 16µM* | -30
